Screening data from PubChem BioAssay.
The list is not random: actives were taken first. Their share in the collection is about 6.2%.
RORg inh = ROR gamma (mouse) transcription inhibition. P51450. Drosophila S2 Gal4-RORgamma UAS-luciferase reporter, 20 h. Potency, µM (doses to about 53.6 µM), usual class: inhibitors. 310,000 tested, 5.4% active; also: nearly all actives have a fitted effect of over 60% in size
Target sequence (P51450 whole entry, looked up, the tested form may be a part): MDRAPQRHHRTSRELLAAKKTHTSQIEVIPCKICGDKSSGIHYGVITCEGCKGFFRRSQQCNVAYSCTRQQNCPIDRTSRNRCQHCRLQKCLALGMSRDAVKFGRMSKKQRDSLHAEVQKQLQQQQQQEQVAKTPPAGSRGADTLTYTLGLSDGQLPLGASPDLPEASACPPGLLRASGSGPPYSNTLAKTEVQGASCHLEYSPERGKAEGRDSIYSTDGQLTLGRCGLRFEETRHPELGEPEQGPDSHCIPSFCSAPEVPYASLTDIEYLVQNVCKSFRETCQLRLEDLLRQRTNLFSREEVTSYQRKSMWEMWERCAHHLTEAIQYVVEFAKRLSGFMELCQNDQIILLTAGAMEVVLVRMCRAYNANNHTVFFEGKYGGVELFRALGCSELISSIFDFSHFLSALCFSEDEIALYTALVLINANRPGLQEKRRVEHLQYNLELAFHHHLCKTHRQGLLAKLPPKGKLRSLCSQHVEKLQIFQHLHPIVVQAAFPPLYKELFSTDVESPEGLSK
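A Gal4/UAS one-hybrid system in insect cells: metallothionein-promoter Gal4–ROR gamma fusion plus Photinus luciferase reporter. Copper sulfate 700 uM final, 20 hr ambient incubation, luminescent detection after 10 min with reagent.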
Gal4-VP16 FLuc = inhibits Gal4-VP16 luciferase reporter, ROR gamma counter-screen; Potency, µM (series often up to 53.6 µM), most hits filed as inhibitors; 310,000 tested, 3.5% active; Drosophila S2 Gal4-VP16 UAS-luciferase, luminescence, 20 h;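 also: Gal4-VP16 expression switched on by copper sulfate through the metallothionein promoter; nearly all actives have a fitted effect of over 50% in size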
KinaseGlo FLuc = blocks Kinase-Glo luciferase, a counter-screen artifact | Q27757 | Kinase-Glo luciferase, ATP luminescence, 8 min | Potency, µM (highest dose often 38.3 µM), actives largely listed as inhibitors | 200,000 tested, 0.28% active; also: nearly all actives have a fitted effect of over 60% in size
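Luminescence was the read-out, taken after 8-minute incubation at ambient temperature. Luciferase turned over luciferin with 10 uM ATP in imidazole pH 7.2 buffer containing KCl, MgCl2, Tween 20 and BSA.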
Each line names hits and unclear results; the compound was inactive in the other large screens. Calls follow the shape of the dose curve; as a rule, active = well fitted curve in the direction sought with a large enough effect; inconclusive = small, poorly fitted or top-dose-only effect, or another doubt; inactive = no such curve, though single readings can be large; an effect the other way counts as inactive or inconclusive.

O=C(CSc1nnc(-c2ccccc2)c(-c2ccccc2)n1)Nc1ccc(Br)cn1	Gal4-VP16 FLuc inconclusive
CC(=O)Nc1ccc(C)cc1	none (no result: KinaseGlo FLuc)
CCOC(=O)CN(C(=O)COc1nc(-c2ccccc2)cc(C)c1C#N)c1ccccc1C	none (no result: KinaseGlo FLuc)
Cc1ccc(-c2ccc(/C=N/NC(N)=S)o2)cc1	RORg inh 0.562µM, Gal4-VP16 FLuc 2.51µM (no result: KinaseGlo FLuc)
CN[C@]1(C)[C@H]2CC[C@@H](C2)C1(C)C	none
CC(C)(C)NC(=O)/C(=C\c1ccco1)NC(=O)c1ccco1	none (no result: KinaseGlo FLuc)
O=C(N/N=C/c1ccc[nH]1)c1ccc(O)cc1	RORg inh 8.91µM, Gal4-VP16 FLuc inconclusive
Cc1ccc(/C=C2\SC(=S)N(CCCC(=O)Nc3ccccn3)C2=O)cc1	RORg inh 0.447µM, Gal4-VP16 FLuc 1.58µM
CC(=O)N(C)c1ccc(NC(=O)Nc2ccc(C)c(C)c2)cc1	none (no result: KinaseGlo FLuc)
C=CCc1cccc(/C=N/NC(=O)C(=O)Nc2ccc(C)cc2)c1O	RORg inh 2.24µM, Gal4-VP16 FLuc 11.2µM
Cc1ccc(C(=O)C=CNNC(=O)c2ccccc2)cc1	RORg inh 12.6µM, Gal4-VP16 FLuc 7.08µM (no result: KinaseGlo FLuc)
O=C(CSc1ccc2ccccc2c1)Nc1nc2ccccc2[nH]1	RORg inh 11µM, Gal4-VP16 FLuc inconclusive
Cc1ccc(-n2c(-c3cnccn3)n[nH]c2=S)c(Br)c1	RORg inh 7.9µM
Cc1ccc(OC(C)C(=O)Nc2cc(C)on2)cc1 (stereo unspecified)	none (no result: KinaseGlo FLuc)
CCc1cccc(CC)c1NC(=O)Cn1c(-c2ccccc2Cl)nc2ccccc21	none
CN(C)c1ccnc(-n2cccc2/C=N/O)c1C#N	none (no result: KinaseGlo FLuc)
O=c1c2cc3c(cc2[nH]c(=S)n1CCN1CCOCC1)OCO3	RORg inh inconclusive
COc1cc(/C(C#N)=C/c2ccccc2)c([N+](=O)[O-])cc1OC	RORg inh inconclusive
CCN(CC(=O)Nc1c(F)cccc1F)C(=O)CCc1ccc(OC)cc1	none
CCC(=O)c1cn(CC(=O)Nc2ccc(C)cc2C)c2ccccc12	none (no result: KinaseGlo FLuc)
O=C(COC(=O)c1ccccc1Sc1ccc(C(F)(F)F)cc1[N+](=O)[O-])NC(=O)NC1CCCC1	RORg inh inconclusive, Gal4-VP16 FLuc inconclusive
N#C/C(=C(/O)CSc1nnc(Cc2cccs2)n1C1CCCCC1)c1nc2ccccc2[nH]1	none
CC1CCN(S(=O)(=O)c2ccc(C(=O)Nc3nnc(-c4ccco4)o3)cc2)CC1	RORg inh 0.35µM, Gal4-VP16 FLuc 0.5µM (no result: KinaseGlo FLuc)
CCOc1ccc(CCNC(=O)CSc2nc3ncc(Cl)cc3[nH]2)cc1OCC	none (no result: KinaseGlo FLuc)
O=c1cnc2cnc(N3CCOCC3)nc2n1Cc1ccc(F)cc1	none
COc1ccc2nc(NC(=O)c3cccs3)sc2c1	RORg inh 10µM, Gal4-VP16 FLuc inconclusive (no result: KinaseGlo FLuc)
COc1cc2nc(CSc3ncn[nH]3)[nH]c(=O)c2cc1OC	none
COc1ccc(NC(=S)NC(=O)C2CCC2)cc1	RORg inh 8.91µM, Gal4-VP16 FLuc 11.2µM (no result: KinaseGlo FLuc)
COc1ccccc1NS(=O)(=O)c1cccc(C(=O)N/N=C/c2ccccc2OCC(=O)O)c1	none
CCC(=O)N1CCCC(C(=O)c2ccc(-c3ccccc3)cc2)C1 (stereo unspecified)	RORg inh inconclusive (no result: KinaseGlo FLuc)
Cc1ccccc1OCC(=O)NNC(=O)CCN1C(=O)c2ccccc2C1=O	none
c1ccc(-c2nc(NCC3CCCO3)c3ccccc3n2)nc1 (stereo unspecified)	RORg inh 1.6µM, Gal4-VP16 FLuc 7.1µM
COc1ccc(OC)c2sc(NC(=O)c3ccc(S(=O)(=O)N(C)C)cc3)nc12	none
Cc1cccc(NC(=S)Nc2cccc3ccccc23)c1	RORg inh 7.1µM, Gal4-VP16 FLuc 8.9µM (no result: KinaseGlo FLuc)
O=C(Cc1ccccc1)NC(=S)Nc1cccc(C(F)(F)F)c1	RORg inh 7.08µM, Gal4-VP16 FLuc 12.6µM (no result: KinaseGlo FLuc)
CCOC(=O)N1CCN(C(=O)c2ccc(Cn3c(=S)[nH]c4cc(C(=O)OC)ccc4c3=O)cc2)CC1	none (no result: KinaseGlo FLuc)
O=C(CSc1ccc(Cl)cc1)c1ccco1	Gal4-VP16 FLuc inconclusive
CC(=O)c1ccc(NC(=O)Nc2cccc(Cl)c2)cc1	RORg inh inconclusive
CCOC(=O)c1nnn(-c2nonc2-n2cccc2)c1-c1cccc([N+](=O)[O-])c1	none
Cc1ccc(S(=O)(=O)Nc2ccc(-c3nc4cc(NS(=O)(=O)c5ccc(C)cc5)ccc4o3)cc2)cc1	Gal4-VP16 FLuc inconclusive
CC12CCC(=O)N1C(C(=O)NCCc1ccc(S(N)(=O)=O)cc1)CS2 (stereo unspecified)	none (no result: KinaseGlo FLuc)
COc1ccc(C(=S)N2CCOCC2)cc1OC(=O)c1ccccc1	none (no result: KinaseGlo FLuc)
O=C1NN(c2ccc(F)cc2)C(=O)/C1=C\C=C\c1ccco1	RORg inh 1.1µM, Gal4-VP16 FLuc inconclusive
Cc1cc(OC(=O)c2cccc(C(F)(F)F)c2)c([N+](=O)[O-])c(=O)[nH]1	none (no result: KinaseGlo FLuc)
O=[N+]([O-])c1cccnc1N1CCC(c2cc(-c3cccc(C(F)(F)F)c3)n[nH]2)CC1	RORg inh 13µM, Gal4-VP16 FLuc inconclusive
